This is an account of results in PubChem BioAssay (NCATS).

Experiment [1] deals with Zika virus NS2B-NS3 protease (linked construct). Put plainly: Primary screen NINDS Rhodamine qHTS for Zika virus inhibitors (AID 1347160). Also: potency is read from the fitted curve at half-maximal effect; nearly all actives have a fitted effect of over 55% in size. Particulars: purified NS2B-NS3 protease, Rhodamine110 substrate fluorescence; series mostly up to 57.1 µM. The procedure, abridged:
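Kinetic fluorescence (Ex 480 nm, Em 540 nm) over 15 min with 1.5 microM Rhodamine110 peptide and 25 nM linked protease.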

Experiment [2] is described as follows: OV-KATE Cancer Cell Toxicity qHTS against the NCATS CANVASS Library (AID 1347345). Also: potency is read from the fitted curve at half-maximal effect. Particulars: OV-KATE cells viability, CellTiter-Glo luminescence, 72 h; series mostly up to 38.3 µM. The procedure, abridged:
(§1)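 Following a 4 h pre-incubation of 1000 seeded cells, compounds were pinned in an 11-pnt dilution series and left for 72 h; viability then came from CellTiter-Glo.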
Background: In qHTS, concentration-response curves come from the screen itself.

The nature of experiment [3]: HPAF-II Cancer Cell Toxicity qHTS against the NCATS CANVASS Library (AID 1347346). Also: potency is read from the fitted curve at half-maximal effect; nearly all actives have a fitted effect of over 55% in size. To be noted: HPAF-II viability, CellTiter-Glo ATP luminescence, 72 h; series mostly up to 38.3 µM. The method in brief:
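HPAF-II cells were seeded at 1000 cells/well, allowed to settle for 4 h at 37 degrees C, then exposed to compounds in an 11-point series for 72 h. Viability was read by CellTiter-Glo luminescence.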

The nature of experiment [4]: OV-SAHO Cancer Cell Toxicity qHTS against the NCATS CANVASS Library (AID 1347348). Also: potency is read from the fitted curve at half-maximal effect; nearly all actives have a fitted effect of over 55% in size. To be noted: OV-SAHO viability, CellTiter-Glo luminescence, 72 h; series mostly up to 38.3 µM. The procedure, abridged: as §1
A short description of experiment [5]: HEK293 24hr Apoptosis Induction qHTS against the NCATS CANVASS Library (AID 1347359). Also: 0% is about no effect. To be noted: HEK293 caspase-3/7 activation, Caspase-Glo luminescence; series mostly up to 46.1 µM. The procedure, abridged: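 HEK293 cells (500/well, DMEM + 10% FBS) were exposed to compounds in an 11-point series for 24 hours at 37 degrees C, then caspase-3/7 activity was read by Caspase-Glo DEVD luciferase luminescence after 15 min.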

Experiment [6] can be described thus: HEK293 12hr Apoptosis Induction qHTS against the NCATS CANVASS Library (AID 1347361). Also: 0% is about no effect. To be noted: HEK293 caspase-3/7 Caspase-Glo luminescence; series mostly up to 46.1 µM. The procedure, abridged: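 500 HEK293 cells/well; cpds pin-transferred, 11-pt conc series; 12 h, 37 degrees C/5% CO2; Caspase-Glo 3/7 added, 15 min RT dark; luminescence.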
Experiment [7] concerns NAD(P)H diaphorase (Clostridium kluyveri). As to the kind of experiment: Diaphorse counterscreen qHTS: Assay Interference Panel against the NCATS CANVASS Library (AID 1347362). Also: 0% is about no effect. To be noted: Diaphorase enzyme, resazurin to resorufin fluorescence; series mostly up to 57.5 µM. The procedure, abridged:
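Clostridium kluyveri diaphorase in PBS with 0.01% Tween-20 was preincubated 15 min at room temperature in the dark with compounds (11-point series). Resorufin fluorescence (ex 525/20, em 598/25) was read 5 min after adding resazurin/NADH.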
For orientation: A counterscreen serves to expose hits that act by an unwanted route or on another target.

The target of experiment [8] is Luciferin 4-monooxygenase (Photinus pyralis) (UniProt P08659). Put plainly: Firefly luciferase counterscreen qHTS: Assay Interference Panel against the NCATS CANVASS Library (AID 1347363). Also: 0% is about no effect. Particulars: purified firefly luciferase, luminescence inhibition, 5 min; series mostly up to 57.5 µM. The method in brief: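 Purified P. pyralis luciferase was added to compounds (11-point series) preincubated 15 min at room temperature with substrate containing 0.013 mM D-luciferin and 0.013 mM ATP; luminescence was read after 5 min.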
Sequence of Luciferin 4-monooxygenase (Photinus pyralis) (P08659 whole entry, looked up): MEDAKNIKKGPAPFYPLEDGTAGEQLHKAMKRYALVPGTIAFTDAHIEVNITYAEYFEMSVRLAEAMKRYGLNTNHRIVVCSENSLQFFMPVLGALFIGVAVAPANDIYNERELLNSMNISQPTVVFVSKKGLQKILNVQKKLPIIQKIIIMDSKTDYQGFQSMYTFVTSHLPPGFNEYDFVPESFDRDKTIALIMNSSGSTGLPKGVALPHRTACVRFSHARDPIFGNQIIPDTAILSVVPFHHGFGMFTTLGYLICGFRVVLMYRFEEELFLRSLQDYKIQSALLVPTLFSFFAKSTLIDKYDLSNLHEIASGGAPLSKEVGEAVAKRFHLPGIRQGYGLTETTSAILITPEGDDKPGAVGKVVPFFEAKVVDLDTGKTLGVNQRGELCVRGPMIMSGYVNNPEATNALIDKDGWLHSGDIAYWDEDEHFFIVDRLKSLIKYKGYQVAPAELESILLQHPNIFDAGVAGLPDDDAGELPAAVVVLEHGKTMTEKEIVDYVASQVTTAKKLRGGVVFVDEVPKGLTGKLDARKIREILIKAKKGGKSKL

Experiment [9] addresses Nuclear receptor subfamily 1 group I member 3 (Homo sapiens) (UniProt Q14994). As to the kind of experiment: qHTS for Constitutive Androstane Receptor (CAR) Agonist screened against the NCATS CANVASS Library (AID 1347373).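 Also: every well also contained 1.5 µM PK11195 alongside the test compound; 0% is about no effect.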 To be noted: HepG2-hCAR-CYP2B6 luciferase reporter, ONE-Glo luminescence; series mostly up to 46.1 µM. The procedure, abridged:
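HepG2 cells stably expressing hCAR and a CYP2B6-2.2kb luciferase reporter were treated for 24hr at 37C with compounds (11-point qHTS) in the presence of 1.5uM PK11195. Reporter activation was read by ONE-Glo luminescence.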

Experiment [10] in a line: 10-beta competent E. coli microbial cell viability qHTS against the NCATS CANVASS Library (AID 1347376). Also: 0% is about no effect. Particulars: E. coli 10-beta viability, BacTiter-Glo ATP luminescence, overnight; series mostly up to 46.1 µM. The procedure, abridged: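 10-beta competent E. coli (0.9 OD culture diluted to 0.2 OD) exposed to compounds in an 11-point qHTS series, incubated overnight at 37C, 5% CO2. Viability read as ATP by BacTiter-Glo luminescence after 20 min at room temperature.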

Experiment [11] in a line: qHTS for H2AX Agonists against the NCATS CANVASS Library (AID 1347378). Also: 0% is about no effect. To be noted: CHO-K1 H2AX phosphorylation, HTRF TR-FRET, 3 h; series mostly up to 76.9 µM. The method in brief:
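TR-FRET readout (ex 320 nm, em 665/620 nm ratio) of phospho-H2AX (S139) in CHO-K1 lysates. Cells treated 3 hr at 37C with compound titration, 0.76% DMSO; lysis 30 min, antibody detection 24 hr at RT.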

Experiment [12] in a line: Inflammasome Signaling qHTS Counterscreen: IL-1-beta AlphaLISA counterscreen against the NCATS CANVASS Library (AID 1347381).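 Also: cell-free check with purified IL-1β in medium and no THP-1 cells; 0% is about no effect.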 Particulars: Purified IL-1beta AlphaLISA signal interference counterscreen; series mostly up to 57.5 µM. The method in brief:
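To flag interference with the AlphaLISA read-out, a known amount of purified IL-1-beta (4 pg) replaced cell supernatant. Detection used anti-IL-1-beta acceptor beads, biotinylated antibody and streptavidin donor beads at room temperature.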

Experiment [13] deals with Glucocorticoid receptor (Homo sapiens) (UniProt P04150). As to the kind of experiment: GR-GFP Redistribution (AID 450;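 active = compounds whose dose series gives a full or clear partial fitted curve of increased nuclear translocation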; also: potency is read from the fitted curve at half-maximal effect). Particulars: U2OS GR-GFP nuclear translocation, laser cytometry, 2 h.
Sequence of Glucocorticoid receptor (Homo sapiens) (P04150 whole entry, looked up, the tested form may be a part): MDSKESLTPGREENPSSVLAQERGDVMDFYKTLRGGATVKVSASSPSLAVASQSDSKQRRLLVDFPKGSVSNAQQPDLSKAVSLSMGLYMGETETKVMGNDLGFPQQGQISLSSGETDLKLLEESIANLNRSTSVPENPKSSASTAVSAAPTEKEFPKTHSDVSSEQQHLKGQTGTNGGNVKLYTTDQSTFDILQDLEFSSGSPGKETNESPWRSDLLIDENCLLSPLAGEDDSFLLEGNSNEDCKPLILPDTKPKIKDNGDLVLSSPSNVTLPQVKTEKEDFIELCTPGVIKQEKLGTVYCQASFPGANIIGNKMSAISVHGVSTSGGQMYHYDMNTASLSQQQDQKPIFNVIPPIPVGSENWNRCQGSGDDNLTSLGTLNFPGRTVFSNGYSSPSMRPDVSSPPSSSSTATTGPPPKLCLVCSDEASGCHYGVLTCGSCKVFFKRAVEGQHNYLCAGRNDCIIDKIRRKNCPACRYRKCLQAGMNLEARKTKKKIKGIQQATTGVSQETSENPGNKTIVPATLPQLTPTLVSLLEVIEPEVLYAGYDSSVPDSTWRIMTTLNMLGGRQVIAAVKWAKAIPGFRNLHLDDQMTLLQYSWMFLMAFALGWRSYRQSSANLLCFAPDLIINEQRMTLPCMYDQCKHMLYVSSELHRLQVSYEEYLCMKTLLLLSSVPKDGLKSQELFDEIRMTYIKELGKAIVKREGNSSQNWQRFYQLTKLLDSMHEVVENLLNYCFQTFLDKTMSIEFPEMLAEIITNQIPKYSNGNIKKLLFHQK
Experiment [14] in a line: qHTS Assay for Lipid Storage Modulators (AID 1519; calls by dose curve; as to activity change, negative = inhibition: % is scaled to controls: 0 for no effect and ±100 for the full control effect). To be noted: Drosophila S3 cells, BODIPY lipid droplet/cell ratio, laser cytometry, cells loaded with oleic acid; for activity change, negative = inhibition: at 57.5 µM (top of the series). The procedure, abridged: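 Cells seeded at 5,000 per well were treated with compounds over a concentration series and loaded with oleic acid (400 uM, as added). Lipid droplet fluorescence (488 nm excitation, 500-530 nm channel) was read by laser-scanning cytometry and normalized to 20 uM Triacsin C.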

The target of experiment [15] is DNA dC->dU-editing enzyme APOBEC-3G (Homo sapiens) (UniProt Q9HC16). Put plainly: qHTS for inhibitors of Vif-A3G interactions: Validation (AID 588379). Also: 0% is about no effect. Particulars: Vif-A3G protein interaction assay; series mostly up to 46.1 µM. The method in brief: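 HeLa cells stably expressing Vif and A3G-eYFP, 700 cells/well, incubated overnight at 37 deg C, then exposed to compound overnight at 37 deg C. Inhibition of Vif-mediated degradation read as increased yellow fluorescence (Ex 488/Em 500-530) by laser-scanning cytometry.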
Sequence of DNA dC->dU-editing enzyme APOBEC-3G (Homo sapiens) (Q9HC16 whole entry, looked up): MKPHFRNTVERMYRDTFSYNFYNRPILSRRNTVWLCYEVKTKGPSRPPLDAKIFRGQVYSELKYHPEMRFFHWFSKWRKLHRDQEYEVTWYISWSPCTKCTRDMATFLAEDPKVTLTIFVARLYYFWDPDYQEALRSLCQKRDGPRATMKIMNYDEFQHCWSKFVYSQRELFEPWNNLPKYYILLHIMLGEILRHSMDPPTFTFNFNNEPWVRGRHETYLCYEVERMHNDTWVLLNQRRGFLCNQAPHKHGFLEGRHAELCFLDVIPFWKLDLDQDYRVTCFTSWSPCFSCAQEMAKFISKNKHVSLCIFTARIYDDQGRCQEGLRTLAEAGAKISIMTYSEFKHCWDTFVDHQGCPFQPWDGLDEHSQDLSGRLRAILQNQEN

Experiment [16] can be described thus: Primary qHTS for small molecule stabilizers of the endoplasmic reticulum resident proteome: Secreted ER Calcium Modulated Protein (SERCaMP) assay (AID 1508630). Also: % is scaled to controls: 0 for no effect and ±100 for the full control effect. To be noted: SH-SY5Y GLuc-SERCaMP (Gaussia luciferase released on ER calcium loss) secretion, thapsigargin, luminescence; series mostly up to 38.4 µM. The method in brief:
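GLuc-SERCaMP-expressing SH-SY5Y cells, pretreated 16 h with compound, are challenged with thapsigargin to empty ER calcium stores; after 4 h, coelenterazine is added directly to the medium and luminescence is imaged.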

The target of experiment [17] is Glucocorticoid receptor (Homo sapiens) (UniProt P04150). As to the kind of experiment: GR-EFC Redistribution (AID 451; calls by dose curve; also: potency is read from the fitted curve at half-maximal effect). Particulars: CHO-K1 GR-EFC translocation, beta-gal luminescence, 2 h. The procedure, abridged:
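CHO-K1 cells stably expressing nuclear-localized β-gal enzyme acceptor and GR fused C-terminally to the enzyme donor fragment; ligand-driven nuclear translocation restores β-gal by complementation. Compounds titrated up to 46 uM final, 2 h at 37 °C; luminescence read.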

Experiment [18] deals with 3',5'-cyclic-AMP phosphodiesterase 4B (Homo sapiens) (UniProt Q07343). Put plainly: qHTS Assay for Inhibitors of PDE-IV (AID 607; active = well fitted activation curve with a large enough effect in the main read-out, with a control signal flat, not every such curve was filed as active; also: % of control where 0% means no effect). Particulars: HEK293 ACTOne CNG channel cells, membrane potential fluorescence; series mostly up to 22.9 µM. The procedure, abridged: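 The readout is membrane depolarisation from a cAMP-sensing CNG channel, detected with a potential dye at ex 535/em 590. Cells were HEK293-derived (endogenous PDE-IV) at 1000 cells/well, titrated up to 22.9 uM final.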
Sequence of 3',5'-cyclic-AMP phosphodiesterase 4B (Homo sapiens) (Q07343 whole entry, looked up): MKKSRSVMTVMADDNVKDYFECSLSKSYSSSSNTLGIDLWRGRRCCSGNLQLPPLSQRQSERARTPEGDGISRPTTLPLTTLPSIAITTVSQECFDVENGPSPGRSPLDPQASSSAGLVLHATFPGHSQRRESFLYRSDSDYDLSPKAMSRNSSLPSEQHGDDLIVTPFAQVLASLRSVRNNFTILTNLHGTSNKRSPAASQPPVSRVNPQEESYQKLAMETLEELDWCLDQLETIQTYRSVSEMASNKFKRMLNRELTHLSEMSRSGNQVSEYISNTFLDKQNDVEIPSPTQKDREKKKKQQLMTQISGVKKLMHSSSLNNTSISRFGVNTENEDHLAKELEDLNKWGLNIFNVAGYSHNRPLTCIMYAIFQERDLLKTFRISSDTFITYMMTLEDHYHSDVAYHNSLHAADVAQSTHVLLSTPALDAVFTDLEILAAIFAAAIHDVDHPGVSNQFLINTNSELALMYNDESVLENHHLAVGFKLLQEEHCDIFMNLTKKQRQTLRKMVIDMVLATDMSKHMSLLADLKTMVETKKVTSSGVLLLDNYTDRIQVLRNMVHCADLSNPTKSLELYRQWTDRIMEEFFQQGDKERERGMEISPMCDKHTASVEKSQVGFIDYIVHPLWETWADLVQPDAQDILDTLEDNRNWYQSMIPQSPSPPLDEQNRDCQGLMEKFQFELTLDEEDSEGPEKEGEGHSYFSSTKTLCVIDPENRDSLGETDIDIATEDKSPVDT

For experiment [19], the target named is Mitogen-activated protein kinase 10 (Mus musculus) (UniProt Q61831). Put plainly: JNK3 AlphaScreen Assay (AID 530; active = well fitted curve in either direction with a large enough effect, not every such curve was filed as active;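 also: kinase came from lysate of stimulated human HepG2 cells; % is scaled to controls: 0 for no effect and ±100 for the full control effect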). To be noted: JNK3 lysate, c-Jun phosphorylation; series mostly up to 57.1 µM. The procedure, abridged: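 JNK3 came from HepG2 lysates pre-activated with IL-1beta and TNF-alpha and phosphorylated biotinylated GST-cJun (1-79) at 10 uM ATP, pH 7.6, room temperature. Compounds were titrated. AlphaScreen signal used anti-phospho-cJun (Ser73) antibody.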
Background: Bead proximity is the source of the signal in Alpha formats.

[20] abbreviates: measured here: cell count channel max response.
Setting [21] is: measured here: lipid channel max response.

Each structure is given as a SMILES string. Records with an inconclusive call do not appear. Calls of active or inactive are those of the source. Unless noted, calls follow the shape of the dose curve; as a rule, active = well fitted curve in the direction sought with a large enough effect; inconclusive = small, poorly fitted or top-dose-only effect, or another doubt; inactive = no such curve, though single readings can be large; an effect the other way counts as inactive or inconclusive.

Sequence of Nuclear receptor subfamily 1 group I member 3 (Homo sapiens) (Q14994 whole entry, looked up): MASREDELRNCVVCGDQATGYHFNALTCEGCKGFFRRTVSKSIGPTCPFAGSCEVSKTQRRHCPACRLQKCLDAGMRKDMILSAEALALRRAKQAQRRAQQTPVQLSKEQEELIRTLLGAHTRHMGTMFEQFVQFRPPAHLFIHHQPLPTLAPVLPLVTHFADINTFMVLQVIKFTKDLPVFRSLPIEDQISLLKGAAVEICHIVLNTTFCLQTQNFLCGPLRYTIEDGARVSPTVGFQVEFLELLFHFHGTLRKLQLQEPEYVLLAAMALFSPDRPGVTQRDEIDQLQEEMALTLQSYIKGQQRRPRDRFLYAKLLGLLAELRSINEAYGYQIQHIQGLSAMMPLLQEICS

On to `O=C(c1ccccc1O)c1[nH]c(Cl)c(Cl)c1-n1c(C(=O)c2ccccc2O)cc(Cl)c1Cl`, for which the Potency in [1] was 2.47 µM (active); in experiment [2], 5.94 µM (active); in experiment [3], 1.33 µM (active); in experiment [4] it was 2.11 µM (active). For the same compound, the Potency entry in [5], in experiment [6] and in [11] was “inactive” throughout. Also, the compound was classed as inactive in [7], in [8], in [9], in [10] and in [12].

On to `NC[C@H](CS(=O)(=O)O)c1ccc(Cl)cc1`, for which the Potency in experiment [13] is > 46 µM (inactive). Besides, the activity change, negative = inhibition in [14] was 3.36% (inactive). The max response in experiment [14] (setting [20]) came to 7.7%; in [14] (setting [21]), 12%. Besides, the Potency result in [15] and in experiment [16] was “inactive” in each case.

For `COc1ccc(C[C@H]2NC[C@H](O)[C@@H]2OC(C)=O)cc1`, the Potency in experiment [13] and in experiment [17] was > 46 µM (inactive) throughout. The Potency entry in experiment [18], in experiment [15] and in [16] was “inactive” throughout.

Take `C/C(=C\C=C/[C@@H](C)C(=O)O)[C@H]1CN[C@H](C(=O)O)[C@@H]1CC(=O)O`: the Potency in experiment [13] and in experiment [17] was > 46 µM (inactive) each time. Further, the call in experiment [19] was inactive. The Potency entry in [15] and in experiment [16] was “inactive” throughout.

On to `NCCCP(=O)(O)CC1CCCCC1`, for which the Potency in experiment [13] and in [17] was > 46 µM (inactive) throughout. The result in [19] was inactive. Further, the Potency entry in experiment [18], in [15] and in experiment [16] was “inactive” in each case.

For the compound `O=C(Cc1ccc(Cl)c(Cl)c1)N1CCCC[C@H]1CN1CCCC1`, the Potency in experiment [13] and in experiment [17] was > 46 µM (inactive) each time. The compound was called inactive in experiment [19]. In addition, the Potency entry in experiment [18] and in experiment [15] was “inactive” each time.

For `N[C@H](Cc1o[nH]c(=O)c1Cl)C(=O)O`, the Potency in experiment [13] is > 46 µM (inactive). For the same compound, in [19], the call was inactive. For the same compound, the Potency result in [18] and in experiment [15] was “inactive” each time. Moreover, the activity change, negative = inhibition in experiment [14] was -0.357% (inactive). For the same compound, the max response in [14] (setting [20]) is 4.55%; in experiment [14] (setting [21]), 4.87%.
